Screen size: about 300,000 compounds; about 2,700 (0.9%) were called active. The full list was thinned out, with actives kept by preference. Unmarked numbers belong to inactive results.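 How the source made its calls: active means mean inhibition of at least 30% with at least half of replicates also reaching 30%; inconclusive means no clear call, values can overlap the other calls; inactive means the rest.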
Molecular target: Golgi-associated PDZ and coiled-coil motif-containing protein (Homo sapiens) (UniProt Q9HD26)
Test: untagged CAL PDZ binding inhibitors, primary screen, biochemical, fluorescence polarization, HTS (AID 602252);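 further: 0% = DMSO neutral control and 100% = excess unlabeled competitor peptide PRC23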
Conditions: purified CAL PDZ, TMR-peptide fluorescence polarization, 1 h; at 24.9 µM; stronger effect = higher value

| SMILES | inhibition |
| --- | --- |
| OC(COc1ccccc1)CN1CCN(c2cccc(Cl)c2)CC1 (stereo not given) | -5.9% |
| CCN1CCN(CCNC(=O)c2ccc(/C=C3/Sc4ccccc4N(Cc4cccc(C)c4)C3=O)cc2)CC1 | -8.21% |
| CCC(=O)Nc1ccc2c(c1)nc(CCN1CCN(c3ccccn3)CC1)n2C | -15.1% |
| O=[N+]([O-])c1ccc(N/N=C/c2ccccc2)cc1 | 4.6% |
| CCCCCc1ccc(-c2cn(Cc3ccc4ccccc4c3)nn2)cc1 | -1.31% |
| COc1cccc(CNC(=O)CCC2CCCN(Cc3ccc(OC(F)F)cc3)C2)c1 (stereo not given) | 7.33% |
| OC(c1nc2ccc(F)cc2[nH]1)C(O)c1nc2ccc(F)cc2[nH]1 (stereo not given) | 37% (active) |
| Cc1cc(-n2nc(C)cc2C)n2ncc(-c3ccccc3)c2n1 | -1.01% |
| O=c1[nH]c2ccc(S(=O)(=O)N3CCCC3)cc2[nH]1 | -3.37% |
| CCN1CCN(CCNC(=O)c2ccc3c(c2)NC(=O)/C(=C\c2ccc(OC)c(OC)c2)S3)CC1 | 55.5% (active) |
| CCOc1ccc(C(=O)Nc2ccc(S(=O)(=O)Nc3cc(C)on3)cc2)cc1 | -5.22% |
| CCCCC(=O)NC(c1ccc(OC)c(OC)c1)c1ccc2cccnc2c1O (stereo not given) | -1.93% |
| Cc1ccc(C(=O)N2CCN(C(=O)N3CCOCC3)CC2)cc1 | -4.62% |
| COc1ccc2c(c1)[C@H]1[C@H](CO2)[C@H](c2ccccc2)[C@]2(C)C(=O)Nc3cc(F)c(F)cc3C(=O)N12 | -3.04% |
| COc1cc(/C=C2/C(=O)ON=C2C)ccc1OCc1cccc(F)c1 | 40.4% (active) |
| COc1cc(/C=N/N2CCN(c3ccccc3)CC2)ccc1OC(C)=O | 4.07% |
| CCc1cccc(C)c1NC(=O)COC(=O)Cc1ccsc1 | 5.55% |
| COc1ccc(C(=O)NCC(=O)N/N=C/c2ccc([N+](=O)[O-])s2)cc1OC | 1.89% |
| CN(c1ccc(OCC(=O)NC2=NCCS2)cc1)S(=O)(=O)c1ccc(F)cc1 | 81.4% (active) |
| CCN(CC(=O)NCc1ccc(Cl)cc1)C(=O)CSc1ccccc1 | 62.6% (active) |
| Cc1ccccc1NC(=O)CCOc1ccccc1 | -3.86% |
| CN(c1ccc(C(=O)N2CCc3ccccc3C2)cc1)S(C)(=O)=O | 3.47% |
| COc1ccccc1NC1=NC(c2ccc(Cl)cc2)N=C(N)N1 (stereo not given) | 2.25% |
| COc1cc(N=Cc2c(O)c3ccccc3oc2=O)c(OC)cc1Cl | 36.3% (active) |
| O=C(Nc1ccn(CCCNCc2ccc3[nH]ccc3c2)c(=O)n1)OCc1ccccc1 | -6.18% |
| S=C(c1ccc(-c2ccccc2)o1)N1CCCCC1 | 54.6% (active) |
| CCOc1ccc(NC(=O)c2nc(SCC)ncc2Cl)cc1 | -1.2% |
| Cc1ccc(S(=O)(=O)N2CCN(C(=O)COC(=O)/C=C/c3cccc(Cl)c3)CC2)c(C)c1 | -0.868% |

| SMILES | inhibition |
| --- | --- |
| COc1cc(C)ccc1OCC(=O)OCC(=O)c1ccc[nH]1 | 3.54% |
| Cc1ccc(S(=O)(=O)NCCC(=O)NCc2ccc(Cl)cc2)cc1C | 66.1% (active) |
| CC(C)N(Cc1nnc(-c2ccccc2Br)o1)C(=O)c1cc(Cl)nc2ccccc12 | 2.14% |
| CCOc1ccc(CCNC(=O)COC(=O)C2CCN(S(=O)(=O)c3ccccc3)CC2)cc1OCC | -1.05% |
| CC(C)(C)NC(=O)Cn1cnc2cc([N+](=O)[O-])ccc2c1=O | -5.79% |
| Cc1onc(-c2c(F)cccc2Cl)c1C(=O)OCC(=O)N1C(C)CCCC1C (stereo not given) | -2.47% |
| COc1cc(C(=O)NC2CCN(C)CC2)ccc1Nc1ncc2c(n1)N(C1CCC(O)CC1)CCC(=O)N2C (stereo not given) | -0.543% |
| O=C1/C(=C\c2ccc(O)cc2)CCC1CNc1ccc(Cl)cc1 (stereo not given) | -2.09% |
| O=C(CCC(=O)N1CCN(S(=O)(=O)c2ccc(Cl)cc2)CC1)NCc1cccc(C(F)(F)F)c1 | -4.29% |
| C[C@H](CO)N1C[C@H](C)[C@@H](CN(C)Cc2ccc(-c3ccccc3)cc2)Oc2ccc(NC(=O)Cn3cnnn3)cc2C1=O | -3.86% |
| Cc1ccc(NC(=O)c2cccc(S(=O)(=O)N3CCCc4ccccc43)c2)nc1 | 44.8% (active) |
| CCN(C[C@H]1N[C@@](CC)(C(=O)OC)[C@H]2C(=O)N(Cc3ccccc3)C(=O)[C@@H]12)S(=O)(=O)c1ccc(C(F)(F)F)cc1 | -1.59% |
| C=CCN1C=C(C(=O)c2ccccc2)C(=O)CC1 | 6.82% |
| Cc1ccc(-c2cc(C(=O)N3CCc4ccccc4C3)no2)cc1 | 1.04% |
| COc1ccc(CCC(=O)Nc2ccc(Cl)c(S(=O)(=O)N3CCOCC3)c2)cc1OC | -22.4% |
| COc1ccc(-c2oc3ncn(Cc4ccco4)c(=N)c3c2-c2ccc(OC)cc2)cc1 | 36.1% (active) |
| Cc1cc2c(cc1C)NC1(C[C@H]3CCC(=O)N4CC[C@@H](C1)[C@@H]34)C(=NC(C)(C)CC(C)(C)C)N2 (stereo not given in full) | -3.52% |
| CC(=O)Nc1ccc(NC(=O)COc2ccc(-c3ccccc3)cc2)cc1 | -4.37% |
| C=CCC[C@H](Cc1ccc(F)cc1)C(=O)OC[C@@H](Cc1c[nH]c2ccccc12)NC(=O)[C@H](CC=C)CC(=O)N[C@H](CO)Cc1ccccc1 | -1.97% |
| O=C(CSc1nc2ccccc2c(=O)n1-c1ccccc1F)N1CCOCC1 | -2.27% |
| CCOC(=O)c1ccccc1OC(=O)Oc1ccccc1C(=O)OCC | 1.49% |
| CC(C)n1cnc2c(NCc3ccccc3)cc(OCC3CCN(C)CC3)cc21 | 3.01% |
| COc1cccc(NC(=O)N2CCC(NC(=O)C(Cc3cccc(C)c3)NC(C)=O)CC2)c1 (stereo not given) | -5.2% |
| CC(CN1CCOCC1)OC(=O)c1ccc(C(C)(C)C)cc1 (stereo not given) | -3.82% |
| COc1cccc(NC(=O)c2ccccc2N(Cc2ccccc2)S(C)(=O)=O)c1 | 44.6% (active) |
| COc1ccc(CNc2nc(NCc3ccc(OC)cc3)c3ncn(C4CCCC4)c3n2)cc1 | 2.25% |
| O=C1/C(=C\c2ccc([N+](=O)[O-])cc2)CS(=O)(=O)C/C1=C/c1ccc([N+](=O)[O-])cc1 | -4.54% |
